ADAM17 inh: inhibits human ADAM17; recombinant ADAM17, EDANS/DABCYL FRET peptide cleavage; inhibition, % at 6.95 µM; AID 720648; hit rate 0.83% among 370,000; P78536;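 active = inhibition above the mean of compounds lying between control limits plus 3 SD, set per campaign, cut at about 8.5% in these data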;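 note: 0% = DMSO-only wells as the low control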
Target sequence (P78536 215-824 limits assumed): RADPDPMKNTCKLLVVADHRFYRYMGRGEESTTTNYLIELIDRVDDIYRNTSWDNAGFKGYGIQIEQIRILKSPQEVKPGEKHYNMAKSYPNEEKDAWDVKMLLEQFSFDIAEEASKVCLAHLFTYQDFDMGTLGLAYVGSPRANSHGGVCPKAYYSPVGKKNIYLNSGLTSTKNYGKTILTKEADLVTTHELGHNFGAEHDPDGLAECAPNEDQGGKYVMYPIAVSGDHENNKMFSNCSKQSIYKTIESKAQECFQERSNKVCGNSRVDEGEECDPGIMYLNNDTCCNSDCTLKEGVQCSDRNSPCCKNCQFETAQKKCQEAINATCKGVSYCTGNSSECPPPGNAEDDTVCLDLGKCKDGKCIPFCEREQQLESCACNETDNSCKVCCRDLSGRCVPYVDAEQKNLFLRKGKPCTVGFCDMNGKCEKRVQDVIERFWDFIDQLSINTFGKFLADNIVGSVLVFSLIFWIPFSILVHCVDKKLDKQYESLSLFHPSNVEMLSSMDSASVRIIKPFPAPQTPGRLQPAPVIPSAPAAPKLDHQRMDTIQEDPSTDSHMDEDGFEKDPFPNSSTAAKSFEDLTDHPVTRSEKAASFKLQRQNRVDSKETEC
ADAM10 inh: inhibitors of human ADAM10. recombinant ADAM10, EDANS/DABCYL FRET peptide cleavage, 3 h. inhibition, % at 7 µM. hit rate 0.62% among 370,000. AID 720582;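 active = inhibition above a per-campaign cutoff equal to the mean of compounds falling between control-based bounds plus 3 SD, cut at about 20% in these data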;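 note: 0% = DMSO wells while the 100% control is not disclosed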
proKLK7 act: proKLK7 (human) activation, primary screen; P49862; purified proKLK7, EDANS-DABCYL substrate fluorescence; 100% is mature enzyme control, 0% vehicle; activation, % at 7 µM; hit rate 0.9% among 370,000; AID 652039;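 active = activation above the mean of all tested compounds plus 3 SD, computed per campaign excluding outliers beyond control limits, cut at about 13% in these data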
PLC-beta3 inh: PLC-beta3 (human) inhibition, primary screen | AID 720704 | Purified PLC-beta3, fluorogenic substrate, fluorescence | inhibition, % at 12.2 µM | hit rate 0.18% among 370,000; in the data active = inhibition above about 11%;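 note: 0% = median of compound wells on plate and 100% = full blocker control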
PLCg1 inh: PLC-gamma1 (human) inhibition, primary screen | hit rate 0.84% among 370,000 | inhibition, % at 12.2 µM | purified PLC-gamma1, fluorogenic substrate, fluorescence | P19174; in the data active = inhibition above about 9.5%
proKLK7 act conf: proKLK7 activation, confirmation. AID 686949. activation, % at 7 µM. purified proKLK7, EDANS-DABCYL substrate fluorescence; scaled: vehicle 0, mature enzyme 100. shares compounds with proKLK7 act. hit rate 68% among 3,200;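 active = activation, as change over the incubation, above the mean of all tested compounds plus 3 SD, cut at about 13% in these data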
EDANS-DABCYL int: optically interferes with EDANS-DABCYL signal, flagging KLK7 hits | shares compounds with proKLK7 act | EDANS-DABCYL substrate fluorescence interference, no enzyme, 4 h; solvent 0%, active enzyme control 100% | activation, % at 7 µM | hit rate 80% among 3,200;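 active = activation above the all-compound mean plus 3 SD, ignoring values outside control-based bounds, cut at about 4.8% in these data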;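 note: value is the 4 h activation minus the activation read at time zero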
ADAM10 confirm: confirmation of inhibitors of human ADAM10; shares compounds with ADAM10 inh; ADAM10 QFRET peptide cleavage, EDANS fluorescence; inhibition, % at 6.95 µM; hit rate 1% among 2,100;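 active = inhibition above about 20% chosen separately for each screening run, limit read from the data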;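 note: 0% = DMSO wells and 100% = marimastat wells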
ADAM17 counter: counter-screen for ADAM10 exosite inhibitors: inhibitors of human ADAM17. shares compounds with ADAM10 inh. inhibition, % at 6.95 µM. AID 743214. hit rate 0.5% among 2,100. ADAM17 QFRET peptide cleavage, EDANS fluorescence;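 active = mean triplicate inhibition above the solvent-only control wells' mean plus 3 SD, cut at about 12% in these data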;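 note: 0% = DMSO wells and 100% = marimastat wells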
ADAM10 ctr: inhibits human ADAM10 in ADAM17 exosite counter-screen. shares compounds with ADAM17 inh. recombinant ADAM10, EDANS/DABCYL FRET peptide cleavage, 3 h. inhibition, % at 6.95 µM. hit rate 47% among 2,900. AID 743256;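 active = mean inhibition over the triplicate runs exceeds the activity threshold set in the earlier primary screen, cut at about 20% in these data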;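 note: 0% = DMSO wells and 100% = marimastat wells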
ADAM17 confirm: human ADAM17 inhibition, confirmation; shares compounds with ADAM17 inh; recombinant ADAM17, EDANS/DABCYL QFRET peptide cleavage; inhibition, % at 6.95 µM; hit rate 65% among 2,900;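 active = mean inhibition across replicates above the hit cutoff set in the primary screen, cut at about 8.5% in these data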;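 note: 0% = DMSO wells and 100% = marimastat wells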
Numbers without * were called inactive. Hits are enriched below; roughly 2.9% of the tested compounds scored in any of these assays.

What do the screens show for `COC(=O)c1ccc(NC(=O)CSc2nc3ccc(N4C(=O)C5C6C=CC(C6)C5C4=O)cc3s2)cc1` (stereo not given)?
ADAM17 inh: 7; ADAM10 inh: 25*; proKLK7 act: 0; PLC-beta3 inh: 3; PLCg1 inh: 5; ADAM10 confirm: 5; ADAM17 counter: 2

What do the screens show for `CCC(=NCc1cccnc1)c1c(O)n(C2CCCCC2)c(=O)[nH]c1=O`?
ADAM17 inh: -4; ADAM10 inh: -14; proKLK7 act: 0; PLC-beta3 inh: -2; PLCg1 inh: -4

How did CCOP(=O)(OCC)C(O)c1cccnc1 (stereo not given) do in these assays?
ADAM17 inh: -7; ADAM10 inh: -5; proKLK7 act: 0; PLC-beta3 inh: -5; PLCg1 inh: 6

Results for CCCC/C(C)=C/[C@@H](NP(=O)(c1ccccc1)c1ccccc1)c1ccccc1 ?
ADAM17 inh: 9; ADAM10 inh: 20*; proKLK7 act: 0; PLC-beta3 inh: 1; PLCg1 inh: 2; ADAM10 confirm: 7; ADAM17 counter: 2

What do the screens show for `CC(C)(C)C(=O)O[C@H]1CC[C@@]2(C)C(=CC(=O)C3C2CC[C@]2(C)C(=O)[C@@H](F)CC32)C1` (stereo not given in full)?
ADAM17 inh: -4; ADAM10 inh: -19; proKLK7 act: 1; PLC-beta3 inh: 2; PLCg1 inh: 0

How did O=C1NCN(c2ccccc2)C12CCN(C(CCc1ccccc1)c1nnnn1-c1ccc3c(c1)OCCO3)CC2 (stereo not given) do in these assays?
ADAM17 inh: 11*; ADAM10 inh: 25*; proKLK7 act: 1; PLC-beta3 inh: 2; PLCg1 inh: 5; ADAM10 confirm: 10; ADAM17 counter: 4

How did CCOc1ccccc1OCC(=O)Nc1ccc(Cl)cc1C(=O)c1ccccc1 do in these assays?
ADAM17 inh: 6; ADAM10 inh: 6; proKLK7 act: 0; PLC-beta3 inh: 3; PLCg1 inh: 3

Results for CCN1C(=O)C(=Cc2ccc(N3CCOCC3)o2)C(=O)N(CC)C1=S ?
ADAM17 inh: -1; ADAM10 inh: 25*; proKLK7 act: 0; PLC-beta3 inh: -11; PLCg1 inh: 4; ADAM10 confirm: -1; ADAM17 counter: 0

How did CC(C)c1ccc(C(c2c(O)c3ccccc3oc2=O)c2c(O)c3ccccc3oc2=O)cc1 do in these assays?
ADAM17 inh: 9.6*; ADAM10 inh: 23*; proKLK7 act: 0; PLC-beta3 inh: -30; PLCg1 inh: -17; ADAM10 confirm: 8; ADAM17 counter: 1; ADAM10 ctr: 34*; ADAM17 confirm: 23*

What do the screens show for `CCNC(=O)[C@H]1O[C@@H](n2cnc3c(N)ncnc32)[C@H](O)[C@@H]1O`?
ADAM17 inh: -4; ADAM10 inh: 5; proKLK7 act: 0; PLC-beta3 inh: 1; PLCg1 inh: 1

How did O=C(Nc1cccnc1)c1c(O)c2c(n(Cc3ccccc3)c1=O)CCCC2 do in these assays?
ADAM17 inh: -2; ADAM10 inh: 3; proKLK7 act: 0; PLC-beta3 inh: 2; PLCg1 inh: 2

How did CCCCCCC(C)(C)c1ccc([C@@H]2C[C@H](O)CC[C@H]2CCCO)c(O)c1 do in these assays?
ADAM17 inh: 6; ADAM10 inh: 27*; proKLK7 act: 0; PLC-beta3 inh: 3; PLCg1 inh: 2; ADAM10 confirm: 5; ADAM17 counter: 1

What do the screens show for `O=C(COC(=O)c1cccc(O)c1)Nc1ccc(Cl)cc1C(=O)c1ccccc1`?
ADAM17 inh: 8; ADAM10 inh: 23*; proKLK7 act: 1; PLC-beta3 inh: 0; PLCg1 inh: -1; ADAM10 confirm: 7; ADAM17 counter: 1

Results for C[C@]12CCC3C(CC[C@@H]4[C@H]5O[C@H]5CC[C@]34C)C1CC[C@@H]2O (stereo not given in full) ?
ADAM17 inh: -1; ADAM10 inh: 3; proKLK7 act: 0; PLC-beta3 inh: 2; PLCg1 inh: -3

How did COC(=O)C1=C(c2ccccc2OCc2ccccc2)C[C@@H]2CC[C@H]1N2C(=O)NCc1ccc(C(C)(C)C)cc1 do in these assays?
ADAM17 inh: 4; ADAM10 inh: 25*; proKLK7 act: 0; PLC-beta3 inh: 2; PLCg1 inh: 1; ADAM10 confirm: 11; ADAM17 counter: 3

How did Cc1c(CC(=O)N2C[C@H]3C[C@@H](C2)c2cccc(=O)n2C3)c(=O)oc2c(C)c(O)ccc12 do in these assays?
ADAM17 inh: inactive; ADAM10 inh: inactive; proKLK7 act: 65*; PLC-beta3 inh: inactive; PLCg1 inh: inactive; proKLK7 act conf: 68*; EDANS-DABCYL int: 72*

Results for COc1ccc(P2(=O)Nc3ccccc3N2)cc1 ?
ADAM17 inh: 5; ADAM10 inh: -12; proKLK7 act: -1; PLC-beta3 inh: -25; PLCg1 inh: -19

What do the screens show for `Cc1ccc(C2CC(=O)C(C=NCCN3CCN(C(=O)Cc4ccccc4)CC3)=C(O)C2)cc1` (stereo not given)?
ADAM17 inh: -5; ADAM10 inh: -2; proKLK7 act: 1; PLC-beta3 inh: -4; PLCg1 inh: -9

Results for COC(=O)C1=C(c2cccc(OCc3ccccc3)c2)C[C@@H]2CC[C@H]1N2C(=O)NCc1ccc([N+](=O)[O-])cc1 ?
ADAM17 inh: 7; ADAM10 inh: 26*; proKLK7 act: -1; PLC-beta3 inh: 4; PLCg1 inh: -1; ADAM10 confirm: 9; ADAM17 counter: 2

How did O=C(N/N=C/c1c(O)n(CCC2=CCCCC2)c(=S)[nH]c1=O)c1ccccc1 do in these assays?
ADAM17 inh: -6; ADAM10 inh: -14; proKLK7 act: -2; PLC-beta3 inh: -37; PLCg1 inh: -38

Compound activity as filed in PubChem.
